Only some compounds are listed: those with a hit (about 2.3% of all), similar ones and a draw of the others.
M1 ag parental: counter-screen for M1 agonists: effect in parental CHO-K1 cells; 360,000 compounds, 0.48% hits; Fluo-8 calcium fluorescence; scaled to maximal ATP response, vehicle zero; activation, % at 3 µM; in the data active means activation above about 15%;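 further: untransfected CHO-K1 host cells lacking M1 receptor as counterscreen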
CHO-K1 Ca antag: M1 antagonist counterscreen hit in parental CHO-K1 cells; ATP-induced calcium, Fluo-8 fluorescence; inhibition, % at 3 µM; 360,000 compounds, 0.6% hits;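 active means inhibition above a per-plate cutoff, the plate's mean sample inhibition plus 3 SD, cut at about 24% in these data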;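 further: 0% = DMSO plus EC80 ATP and 100% = DMSO alone without ATP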
M1 ag: activates human CHRM1 receptor; activation, % at 3 µM; 360,000 compounds, 0.33% hits; P11229; CHO-K1 hM1, Fluo-8 calcium fluorescence, agonist mode; 0% DMSO, 100% acetylcholine EC100;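 active means activation above the run's mean compound activation plus 3 SD, cut at about 16% in these data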;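 further: peak over basal fluorescence ratio within a 140 s kinetic read after compound addition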
Target sequence (P11229 whole entry, looked up): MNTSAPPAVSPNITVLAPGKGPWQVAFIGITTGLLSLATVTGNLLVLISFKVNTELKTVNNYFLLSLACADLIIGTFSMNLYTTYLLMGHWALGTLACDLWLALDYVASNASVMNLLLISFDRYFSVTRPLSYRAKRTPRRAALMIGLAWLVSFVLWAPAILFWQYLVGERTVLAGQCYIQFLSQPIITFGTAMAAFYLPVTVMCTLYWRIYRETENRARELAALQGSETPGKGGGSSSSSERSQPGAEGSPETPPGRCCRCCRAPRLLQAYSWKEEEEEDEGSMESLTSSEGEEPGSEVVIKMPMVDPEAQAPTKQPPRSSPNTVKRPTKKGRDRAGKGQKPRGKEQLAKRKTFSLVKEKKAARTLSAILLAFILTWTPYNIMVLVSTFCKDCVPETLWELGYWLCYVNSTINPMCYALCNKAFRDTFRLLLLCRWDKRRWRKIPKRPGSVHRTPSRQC
M1 PAM parental: counter-screen for M1 PAMs: effect in parental CHO-K1 cells. 360,000 compounds, 0.02% hits. ATP EC20, Fluo-8 calcium fluorescence; 0% at ATP EC20, 100% at ATP max. activation, % at 3 µM. AID 602247;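 active means activation above the run cutoff, the mean activation of all test compounds plus 3 SD, cut at about 40% in these data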;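 further: peak over basal fluorescence ratio in a 140 s read after ATP addition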
CHRM1 antagonist: human CHRM1 antagonism | 360,000 compounds, 1.3% hits | P11229 | AID 588852 | inhibition, % at 3 µM | CHO-K1 hM1, Fluo-8 calcium fluorescence, ACh EC80 antagonist;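 active means percent inhibition above its own plate's cutoff, namely the mean of that plate's compound wells plus 3 SD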;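 further: peak over basal fluorescence ratio during 140 s after agonist addition; 0% = ACh EC80 plus DMSO and 100% = DMSO alone without agonist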
M1 PAM: positive allosteric modulators of human M1 muscarinic receptor; P11229; CHO-K1 hM1, Fluo-8 calcium fluorescence, ACh EC20; 0% = ACh EC20, 100% = maximal ACh; activation, % at 3 µM; 360,000 compounds, 0.088% hits; AID 588819; in the data active means activation above about 19%, passing the limit was not always enough
* = called active by the depositor.

SMILES	M1 ag parental	CHO-K1 Ca antag	M1 ag	M1 PAM parental	CHRM1 antagonist	M1 PAM
Cn1c(=O)[nH]c(=O)c2c1nc(N1CCCCC1)n2C/C=N/NC(=O)c1cc(Br)ccc1O	26*	5	7	-9	-2	1
O=C(c1ccc(F)cc1)N1CCCCC(S(=O)(=O)c2ccccc2)C1=O (stereo not drawn)	0	-12	-6	11	-8	12
O=C(NC(c1ccccc1)c1ccccc1)c1cccc(S(=O)(=O)NCc2ccccc2)c1	1	-1	-8	14	-9	4
NC12CC3CC(C1)CC(CO)(C3)O2	0	-7	-3	9	-13	7
CNC(=S)N(CCCN(C)C)Cc1cc2cc3c(cc2[nH]c1=O)OCCO3	1	-11	-4	17	-22	13
NS(=O)(=O)c1ccc(CNC(=O)/C=C/c2cccc([N+](=O)[O-])c2)cc1	0	-8	-2	6	-3	4
Cc1cc(SCC(=O)OCC(=O)N(C)C2CCS(=O)(=O)C2)c(C)cc1Br (stereo not drawn)	16*	2	-2	-20	3	-2
CCOCCCn1c(=S)[nH]c2cc(C(=O)N3CCC(C(N)=O)CC3)ccc2c1=O	0	25*	-2	-7	19	-5
COc1ccc(OC)c2sc(N3CCN(c4ccccc4)CC3)nc12	0	28*	0	-5	9	6
COc1cccc(CC2(CO)CCN(S(=O)(=O)N(C)C)CC2)c1	0	17	-2	-12	3	-10
CC(OC(=O)Cn1[nH]c(=O)c2ccccc2c1=O)C(=O)c1ccccc1 (stereo not drawn)	1	24*	6	-30	-7	20
O=C(c1cc(COc2cccc(C(F)(F)F)c2)on1)N1CCC(c2ccncc2)CC1	11	19	-1	1	38*	-13
CCOC(=O)c1ccc(Nc2ncnc3nc[nH]c23)cc1	3	-9	-1	17	4	-1
Cc1cccc(NC(=O)CSc2ncnc3sc(C)cc23)c1	1	-16	-3	1	-13	9
O=C(c1ccccc1)c1ccc(O)cc1O	16*	-3	9	2	-10	9
O=C(Nc1ccc2nc(SCc3ccc(Cl)cc3)sc2c1)c1ccccc1C(=O)N1CCOCC1	3	11	-2	6	29*	-9
CCNC(=O)C1CC(=O)N(CCCc2ccccc2)C(=Nc2ccccc2)S1 (stereo not drawn)	19*	1	-4	10	-12	7
N#Cc1cnn2c3c(cnc12)C(=O)N1CCc2ccccc2C1C3 (stereo not drawn)	4	5	-8	8	11	-2
COc1ccc(Br)c(C(=O)N2CCCC2(C)C(=O)NCC(C)C)c1 (stereo not drawn)	-1	27*	0	-16	-1	16
COc1ccc(S(=O)(=O)Nc2cccc(N(C)S(C)(=O)=O)c2)cc1Br	16*	2	4	15	9	-1
O=C(O)c1cc([N+](=O)[O-])ccc1NCc1ccccc1	0	13	-2	-6	3	-2
COc1ccc(C(=O)Nc2ccccc2C(=O)NCc2ccco2)cc1OC	4	3	1	16	20*	-12
O=[N+]([O-])/C=C\c1ccc(N2CCCC2)c(F)c1	27*	18	24*	-3	51*	3
OC1CCCC1	2	-23	-1	5	-10	9
CCN(CC)CCOC(=O)C(Cc1cccc2ccccc12)CC1CCCO1 (stereo not drawn)	1	-1	-9	-8	45*	-25
c1ccc2oc(-c3ccc(Nc4nc(N5CCOCC5)nc(N5CCOCC5)n4)cc3)nc2c1	0	3	-2	-16	-21	15
COc1cccc(C(=O)NCC(=O)N2CCN(c3ccc(C(F)(F)F)cn3)CC2)c1	4	27*	-2	-31	37*	-13

Bioassay records: PubChem BioAssay, The Scripps Research Institute Molecular Screening Center
